According to PubChem BioAssay (EPA / NIEHS):
Where “and” joins values, the source holds several entries; their conditions need not be identical. Equal values may be shown once. Where a structure was tested more than once in an assay, its records may differ in their call. Calls of active or inactive are those of the source. Rule for the calls: active = hit-call score of the fitted dose curve at least 0.9, where 1 is the maximum; inconclusive = response in the unintended direction; inactive = score below 0.9.

What follows are compounds tested against Estrogen receptor (Homo sapiens) (UniProt P03372) (assay: OT_ERa_GFPERaERE_0120: Odyssey Thera (OT) 2-hour HeLa Transcription Induction Assay for Estrogen Receptor (AID 2283382)).
Estrogen receptor (Homo sapiens), sequence (P03372 whole entry, looked up): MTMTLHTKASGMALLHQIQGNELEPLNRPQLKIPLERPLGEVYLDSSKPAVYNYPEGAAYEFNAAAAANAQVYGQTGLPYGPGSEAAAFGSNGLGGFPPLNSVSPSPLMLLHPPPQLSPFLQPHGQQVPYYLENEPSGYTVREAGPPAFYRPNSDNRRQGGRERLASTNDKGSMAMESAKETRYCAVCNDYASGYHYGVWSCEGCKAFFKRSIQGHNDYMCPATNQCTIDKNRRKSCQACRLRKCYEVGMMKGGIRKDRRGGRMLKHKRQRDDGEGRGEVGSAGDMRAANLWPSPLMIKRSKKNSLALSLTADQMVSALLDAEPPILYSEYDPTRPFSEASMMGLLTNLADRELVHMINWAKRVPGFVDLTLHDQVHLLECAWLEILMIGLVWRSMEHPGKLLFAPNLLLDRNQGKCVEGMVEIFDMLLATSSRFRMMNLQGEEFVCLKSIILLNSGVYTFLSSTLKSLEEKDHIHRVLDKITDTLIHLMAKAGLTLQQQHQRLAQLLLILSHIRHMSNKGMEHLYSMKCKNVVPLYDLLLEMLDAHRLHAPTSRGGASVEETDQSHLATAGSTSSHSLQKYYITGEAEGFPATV
Procedure: OT_ERa_GFPERaERE_0120 is a cell-based, single-readout assay that uses HeLa, a human cervix cell line, with measurements taken at 2 hours after chemical dosing in a 384-well plate.OT_ERa_GFPERaERE_0120 is one of one assay component(s) measured or calculated from the OT_ERa_GFPERaERE_0120 assay. It is designed to make measurements of fluorescent protein induction, a form of inducible reporter, as detected with optical microscopy: fluorescence microscopy signals by Microscopy technology.Data from the assay component OT_ERa_GFPERaERE_0120 was analyzed into 1 assay endpoint. This assay endpoint, OT_ERa_EREGFP_0120, was analyzed in the positive analysis fitting direction relative to DMSO as the negative control and baseline of activity. Using a type of inducible reporter, measures of receptor for gain-of-signal activity can be used to understand the reporter gene at the pathway-level as they relate to the gene ESR1. Furthermore, this assay endpoint can be referred to as a primary readout, because the performed assay has only produced 1 assay endpoint. To generalize the intended target to other relatable targets, this assay endpoint is annotated to the nuclear receptor intended target family, where the subfamily is steroidal.
All assay endpoints are quantified using high content image analysis algorithms.
CCOc1cc(Oc2ccc(C(F)(F)F)cc2Cl)ccc1[N+](=O)[O-] was tested, and the outcome was “inactive”. In the case of CNC(=S)S, the outcome is reported as “inactive”. In the case of Cc1cc(Cl)ccc1OCC(=O)O, the outcome is reported as “inactive”. In the case of C=CC1(C)OC(=O)N(c2cc(Cl)cc(Cl)c2)C1=O (stereo not given), the outcome is reported as “inactive” and the AC50 is reported as 50 µM (active). For CCOP(=S)(OCC)SCn1c(=O)oc2cc(Cl)ccc21, the outcome was “inactive”. N#Cc1nn(-c2c(Cl)cc(C(F)(F)F)cc2Cl)c(N)c1S(=O)C(F)(F)F (stereo not given) was tested, and the outcome was “inactive”. For O=C(Nc1ccccc1)Nc1ccnc(Cl)c1, the outcome was “inactive”. For CN(C)C(=S)SSC(=S)N(C)C, the AC50 was 90.7 µM (active). In the case of N#Cc1cc(Br)c(O)c(Br)c1, the outcome is reported as “inactive”. With Cc1ccc(-c2c(Cl)nc(C#N)n2S(=O)(=O)N(C)C)cc1 the outcome was “inactive”. CO/C=C(/C(=O)OC)c1ccccc1Oc1cc(Oc2ccccc2C#N)ncn1 was tested, and the outcome was “inactive”. COc1cnc(OC)n2nc(NS(=O)(=O)c3c(OCC(F)F)cccc3C(F)(F)F)nc12 was tested, and the outcome was “inactive”. CC(C)Oc1cc(-n2nc(C(C)(C)C)oc2=O)c(Cl)cc1Cl was tested, and the outcome was “inactive”. In the case of CCCC1COC(Cn2cncn2)(c2ccc(Cl)cc2Cl)O1 (stereo not given), the outcome is reported as “inactive”. For Oc1ccccc1-c1ccccc1, the outcome was “inactive”. In the case of CCNc1nc(Cl)nc(NC(C)C)n1, the AC50 is reported as 3.42 µM (active) and the outcome is reported as “inactive”. With CS/C(C)=N/OC(=O)N(C)SN(C)C(=O)O/N=C(\C)SC the outcome was “inactive”. For Cc1c(F)c(F)c(COC(=O)C2C(/C=C(\Cl)C(F)(F)F)C2(C)C)c(F)c1F (stereo not given), the outcome was “inactive”. OC(c1ccc(Cl)cc1)(c1cncnc1)c1ccccc1Cl (stereo not given) was tested, and the outcome was “inactive”. With CON(C)C(=O)Nc1ccc(Cl)c(Cl)c1 the outcome was “inactive”. For O=C(O)COc1nc(Cl)c(Cl)cc1Cl, the outcome was “inactive”. In the case of CCCN(CCC)c1c([N+](=O)[O-])cc(S(N)(=O)=O)cc1[N+](=O)[O-], the outcome is reported as “inactive”. For CCCCNC(=O)OCC#CI, the AC50 was 12.1 µM (active). With CCCCC(CC)COC(=O)c1ccccc1C(=O)OCC(CC)CCCC (stereo not given) the outcome was “inactive”. CCNc1nc(Cl)nc(NCC)n1 was tested, and the outcome was “inactive”. In the case of Fc1ccc(Oc2ccnc3cc(Cl)cc(Cl)c23)cc1, the outcome is reported as “inactive”. With CCOC(=O)C(Cl)Cc1cc(-n2nc(C)n(C(F)F)c2=O)c(F)cc1Cl (stereo not given) the outcome was “inactive”. In the case of CCCCOC(=O)c1ccccc1C(=O)OCCCC, the AC50 is reported as 30.6 µM (active) and 20.8 µM (active) and 24.9 µM (active). COc1ccc(C(c2ccc(OC)cc2)C(Cl)(Cl)Cl)cc1 was tested, and the AC50 was 2.7 µM (active) and 2.88 µM (active) and 2.66 µM (active). CC1COC(Cn2cncn2)(c2ccc(Oc3ccc(Cl)cc3)cc2Cl)O1 (stereo not given) was tested, and the outcome was “inactive”. In the case of O=C(O)c1nc(Cl)ccc1Cl, the outcome is reported as “inactive”. In the case of N#CC(CCc1ccc(Cl)cc1)(Cn1cncn1)c1ccccc1 (stereo not given), the outcome is reported as “inactive”. In the case of COC(=O)c1ccccc1C(=O)OC, the outcome is reported as “inactive”. In the case of CC(C)C1(C)N=C(c2nc3ccccc3cc2C(=O)O)NC1=O (stereo not given), the outcome is reported as “inactive”. For CNC(=O)ON=CC(C)(C)SC, the outcome was “inactive”. In the case of CC(C)(C)c1ccc(CSc2cnn(C(C)(C)C)c(=O)c2Cl)cc1, the outcome is reported as “inactive”. For C#CCOS(=O)OC1CCCCC1Oc1ccc(C(C)(C)C)cc1 (stereo not given), the outcome was “inactive”. CCCCNC(=O)n1c(NC(=O)OC)nc2ccccc21 was tested, and the outcome was “inactive”.
